# Where “and” joins values, the source holds several entries; their conditions need not be identical. Identical values can stand only once. Some compounds were tested as several samples or in several runs, with calls that do not always agree. Calls of active or inactive are those of the source. The calls were made as follows: active = hit-call score of the fitted dose curve at least 0.9, where 1 is the maximum; inactive = score below 0.9.
# Read-out: Monokine induced gamma interferon (MIG), CXCL9 (gene 4283)
# Test: BSK_SAg_MIG: BioMAP Diversity Plus: SAg Assay for Monokine induced gamma interferon (MIG) Biomarker Activity (AID 2283092)
# Settings: primary human HUVEC with PBMC; actives raise or lower the signal
# Summary of the method: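 Values reflect bidirectional fitting of ELISA-measured MIG against DMSO vehicle, taken 24 h after dosing of a co-culture of human umbilical vein endothelial cells and peripheral blood mononuclear cells.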
SMILES,AC50,outcome
CCOC(=O)C(O)(c1ccc(Cl)cc1)c1ccc(Cl)cc1,39.3 µM (active),–
O=C(NC(=O)c1cc(F)c(F)cc1Cl)Nc1cc(F)ccc1N1CCC(C(=O)O)CC1,–,inactive
CCC(=O)O[C@H]1CC[C@H]2[C@@H]3CCC4=CC(=O)CC[C@]4(C)[C@H]3CC[C@]12C,35.7 µM (active),–
Cc1cc(O)ccc1Cl,–,inactive
CCOCCOC(C)=O,–,inactive
N#Cc1ccc(N(CC(N)=O)CC(F)(F)F)cc1C(F)(F)F,–,inactive
O=NN(c1ccccc1)c1ccccc1,–,inactive
O=C(O)C(F)(F)C(F)(F)C(F)(F)C(F)(F)C(F)(F)C(F)(F)C(F)(F)C(F)(F)F,–,inactive
C=CC(=O)NCNC(=O)C=C,–,inactive
Clc1ccc(Cl)cc1,–,inactive
Cc1ccccc1[N+](=O)[O-],–,inactive
CC(C)(c1ccccc1)c1ccc(O)cc1,38.7 µM (active),–
CCCCCCCCOC(=O)c1ccccc1C(=O)OCCCCCCCC,–,inactive
Oc1c(Cl)c(Cl)c(Cl)c(Cl)c1Cl,34.8 µM (active),inactive
CCSC(=O)N(CC)C1CCCCC1,–,inactive
O=C(O)C(F)(F)C(F)(F)C(F)(F)C(F)(F)C(F)(F)C(F)(F)C(F)(F)C(F)(F)C(F)(F)F,33.7 µM (active) and 54.9 µM (active) and 53.5 µM (active),–
C1CC2OC2CC1C1CO1 (stereo unspecified),–,inactive
c1cc2ccc3cccc4ccc(c1)c2c34,–,inactive
C[C@]12CCC(=O)C=C1CC[C@@H]1[C@@H]2CC[C@@]2(C)[C@H]1CC[C@]2(C)O,–,inactive
Oc1ccc(Cl)cc1Cl,–,inactive

# Reference: PubChem BioAssay (EPA / NIEHS)
